FBPA Giardia inh: Giardia lamblia aldolase inhibition; A8B2U2; Potency, µM (series often up to 59.6 µM), usual class: inhibitors; AID 2451; 290,000 tested, 0.71% active; purified Giardia FBPA; note: nearly all actives have a fitted effect of over 55% in size
Target sequence (A8B2U2 whole entry, looked up): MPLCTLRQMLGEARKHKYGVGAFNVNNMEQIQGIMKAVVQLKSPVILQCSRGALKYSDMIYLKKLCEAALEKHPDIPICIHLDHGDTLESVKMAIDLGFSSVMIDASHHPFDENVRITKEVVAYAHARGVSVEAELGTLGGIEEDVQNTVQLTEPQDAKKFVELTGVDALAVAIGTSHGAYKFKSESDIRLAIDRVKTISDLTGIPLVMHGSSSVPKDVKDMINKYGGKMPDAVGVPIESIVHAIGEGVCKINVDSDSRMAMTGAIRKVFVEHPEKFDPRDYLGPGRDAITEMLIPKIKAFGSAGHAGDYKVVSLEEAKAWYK
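Giardia FBPA (40 nM reagent) was preincubated 10 min at RT with compound (up to 57.5 uM final), then substrate plus GAPDH/TPI/NAD/arsenate coupling system with diaphorase/resazurin was added; resorufin fluorescence (525/598 nm) was read after 20 min.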
Sm TGR block: blocks Schistosoma mansoni thioredoxin glutathione reductase; Q962Y6; purified TGR, DTNB reduction, TNB absorbance 405 nm; Potency, µM (top dose mostly 114 µM), actives largely listed as inhibitors; 360,000 tested, 3% active; AID 485364; note: nearly all actives have a fitted effect of over 60% in size
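First, TGR (20 nM dispensed) and NADPH were mixed with compound. Second, a 15 min room-temperature incubation followed. Third, further NADPH and then DTNB were added to start the reaction. Finally, TNB absorbance was monitored kinetically.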
RE007 growth inh: less growth of the S. pombe RE007 Vpr strain; S. pombe RE007 Vpr strain, BacTiter-Glo ATP luminescence, 24 h; Potency, µM (series often up to 92.2 µM), actives largely listed as inhibitors; 360,000 tested, 0.21% active; AID 651644; active = well fitted falling curve with a large enough effect; inconclusive = small, poorly fitted or top-dose-only effect; inactive = no such curve, though single readings can be large or run the other way; note: nearly all actives have a fitted effect of over 50% in size
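Fission yeast RE007 carrying one integrated HIV-1 vpr copy, seeded at OD 0.01 in PMG+AL medium with 23 nL pinned compound. Grown 24 h at 30 degrees; viability read by BacTiter-Glo luminescence after 5 min.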
FMDV antiviral: foot and mouth disease virus antiviral activity | FMDV antiviral cell-based qHTS | Potency, µM (highest dose often 57.9 µM), most hits filed as inhibitors | 410,000 tested, 1.2% active | AID 1159524; calls by dose curve; tested in HEK293T cells; note: read-out not given here; nearly all actives have a fitted effect of over 45% in size
HCMV inh: blocks human cytomegalovirus replication. HFF cells, HCMV-luciferase reporter, 72 h; active compounds read low. activity change, negative = inhibition, % at 57.5 µM. 410,000 tested, 4.5% active; in the data active = activity change below about -60%; inconclusive = no clear call, values can overlap the other calls; inactive = above about -39%
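HFF cells seeded 16 h at 37C, treated with compounds, infected with luciferase-reporter HCMV at MOI 1 PFU/cell; luciferase read at 72 h post infection, normalized to buffer-only and Salinomycin controls.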
Tb PYK inh: inhibitors of Trypanosoma brucei pyruvate kinase; TbPYK enzyme, Kinase-Glo Plus ATP luminescence, 45 min; Potency, µM (top dose mostly 76.8 µM), most hits filed as inhibitors; AID 624173; Q57TT1; 410,000 tested, 0.12% active; note: nearly all actives have a fitted effect of over 50% in size
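Quantitative HTS: titrated library compounds versus trypanosomal pyruvate kinase in TEA buffer (pH 7.2) containing KCl, MgCl2, BSA and Tween-20. Reactions were initiated with ADP, 130 uM final. Kinase-Glo Plus luminescence was read after 45 min at RT.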
A number is an active result; - = inactive; ? = inconclusive; . = no result shown; ! = repeats disagree; [ ] = dose if it differs, or a comment. The list is not random: actives were taken first. Their share in the collection is about 7.7%. Unless noted, calls come from the whole dose curve; as a rule, active = well fitted curve in the direction sought with a large enough effect; inconclusive = small, poorly fitted or top-dose-only effect, or another doubt; inactive = no such curve, though single readings can be large; an effect the other way counts as inactive or inconclusive.

SMILES	FBPA Giardia inh	Sm TGR block	RE007 growth inh	FMDV antiviral	HCMV inh	Tb PYK inh
C=CCC(C)(O)c1ccc(OC)cc1 (stereo not given)	-	.	.	.	.	.
CSc1ccc(CNC(=O)CCn2ccc3cc(S(=O)(=O)N4CCC(C)CC4)ccc32)cc1	.	-	.	-	-	-
CCOc1ccc(C(Nc2cccnc2)c2cc(Cl)c3cccnc3c2O)cc1 (stereo not given)	?	0.316µM	?	-	-93.5	-
CC1CCCN(c2ncnc3c2nc2n3CCCCC2)C1 (stereo not given)	.	-	.	-	-	-
CC[n+]1c(C=C2C=C(C)OC(C)=C2)sc2ccccc21	-	-	?	?	-98	-
O=S(=O)(NCc1ccccc1)NCc1ccccc1	-	-	-	-	-68	-
CCOCCCNC(=O)c1ccc(-n2c(-c3ccccc3)cc3c2CCC(C)C3)cc1 (stereo not given)	.	-	.	-	-93.2	-
COc1ccc(C(=O)c2sc(Nc3ccccc3F)nc2N)cc1	-	-	-	-	-	-
CN(Cc1ccccc1)C(=O)C(=O)Nc1ccc2nc3n(c(=O)c2c1)CCCCC3	.	-	.	-	-	-
Cc1ccc(C2c3[nH]c4ccccc4c3CCN2C(=O)CCc2ccccc2)cc1 (stereo not given)	.	-	.	-	-86	-
Cc1ccc(NC(=O)CSc2nnc(N)s2)c(C)c1	.	-	.	-	-	-
COc1cccc(CNC(=O)c2nnc(Cc3ccc(Cl)cc3)o2)c1	.	-	.	-	-	-
O=C(Cc1ccc([N+](=O)[O-])cc1)N1CCCCCC1	-	-	-	-	-	-
COc1cccc(-c2cc(N(C)Cc3ccco3)ncn2)c1	-	.	.	-	.	.
CCOC(=O)N1CCN(CCC(=O)c2ccc(Br)cc2)CC1	-	-	35.5µM	-	-	-
CC(C)c1ccc(NC(=O)CCn2c(=O)c3cccn3c3ccccc32)cc1	.	-	.	-	-	-
Cc1cc(C)cc(-n2ncc3c2CCCC3NC(=O)c2cc(C)oc2C)c1 (stereo not given)	-	?	-	-	?	-
COC(=O)c1ccccc1NC(=O)c1cc(-c2ccc(Cl)cc2)on1	.	-	.	-	-	-
Cc1ccc(C(=O)N/C(=C/c2ccco2)C(=O)Nc2cccc(C)c2)cc1	-	?	-	.	-	-
COc1ccc(-n2ccc(=O)c3c2CCCC3=O)cc1	-	-	-	-	-	-
COc1ccc(N2C3=C(CC4=C2CCCC4=O)C(=O)CCC3)cc1	-	40µM	-	?	?	?
COc1ccc(C2=C/C(=C\c3cccc(OC(C)=O)c3)C(=O)O2)cc1	-	-	-	-	-65	-
CCc1ccc(NCCC(=O)c2ccc(Br)cc2)cc1	-	12.6µM	-	-	-	-
Fc1ccccc1Nc1nc2c(s1)CCc1ccccc1-2	19.9µM	?	.	.	.	.
Cc1ccc(CNC(=O)C2CCN(S(=O)(=O)c3c(C)noc3/C=C/c3ccccc3F)CC2)o1	.	-	.	-	-	-
SMILES	FBPA Giardia inh	Sm TGR block	RE007 growth inh	FMDV antiviral	HCMV inh	Tb PYK inh
N#Cc1c(NC(=O)c2ccc([N+](=O)[O-])o2)sc2c1CCC2	?	35µM	?	-	?	-
COc1cccc(CNC(=O)Cn2c(=O)oc3cc(S(=O)(=O)N4CCCC4)ccc32)c1	.	-	.	-	-	-
CCCCNc1c(-c2ccc(OC)c(SC(C)CC)c2)nc2cnccn12 (stereo not given)	.	.	-	?	-	-
C=COC(=O)NC1CCc2cc(OC)c(OC)c(OC)c2-c2ccc(SC)c(=O)cc21 (stereo not given)	.	.	-	-	?	-
Cc1ccc(-n2nc(C(=O)N3CCN(c4cc(Cl)ccc4C)CC3)c(=O)n(C)c2=O)cc1	.	-	.	-	-	-
O=C(c1nnsc1S(=O)c1ccc(Cl)cc1)N1CCOCC1 (stereo not given)	-	2.5µM	?	35µM	-98	-
O=C(CSc1nnc(C2CC2)n1-c1ccccc1)NCc1ccco1	-	?	-	-	-	-
CC(=O)NC(CC(C)C)C(=O)NC(Cc1ccccc1)C(=O)CCl (stereo not given)	.	.	-	28µM	-	-
CCC(C)NC(=O)Nc1ccc(Br)cc1 (stereo not given)	-	-	-	-	?	-
CC(C)c1ccc(N2C(=O)CSC23C(=O)N(Cc2ccccc2F)c2ccccc23)cc1 (stereo not given)	.	-	.	?	-	-
Cc1ccc(Nc2sc(C(=O)c3ccccc3)c(N)c2C(N)=O)cc1	.	50µM	.	-	-	-
COCCCNC(=O)CSC1=Nc2ccccc2C2=NC(CCC(=O)NCc3ccccc3OC)C(=O)N12 (stereo not given)	.	-	.	-	-	-
CCN(C(=O)CSc1ncccc1C(=O)Oc1cccc([N+](=O)[O-])c1)c1cccc(C)c1	-	-	.	25µM	-	-
COc1ccc(N=C2NC(=O)/C(=C/C=C/c3ccccc3)S2)cc1	-	-	-	-	-	-
Cc1[nH]n(-c2ccc(Cl)cc2)c(=O)c1/C=N/c1nnc(-c2ccccc2)s1	-	-	?	-	-	-
CC1CCC2C(=O)N3C(CCC(C)[C@@H]3c3ccc(-c4ccco4)cc3)C(=O)N2C1c1cccc(N2CCCC2=O)c1 (stereo not given in full)	-[12.9 µM]	.	.	.	.	.
COC(=O)C1=C(C)N(Cc2ccccc2)C(=NCc2cccc(C(F)(F)F)c2)N[C@H]1c1cccc(F)c1	-	-	-	39.8µM	-98.4	-
COc1ccc(-c2nc3c(-c4ccc(Cl)cc4)cnn3cc2C)cc1F	-	-	-	-	-76.3	-
COc1ccccc1CNC(=O)Cn1c(-c2ccc(F)cc2)cc(C(C)=O)c1C	.	-	.	-	?	-[15.4 µM]
O=C1Nc2cc(C(=O)N3CCC4(CC3)OCCO4)ccc2NC1CSCc1cccc(F)c1 (stereo not given)	.	50.1µM	.	.	.	.
CCn1c(CNC(=O)c2ccc(OC)cc2)nnc1SCC(=O)Nc1cccc(C)c1C	.	-	.	-	-	-
COc1ccccc1-c1ccc(=O)n(CC(=O)NC2CCc3ccccc32)n1 (stereo not given)	-	-	-	-	-87	-
Cc1ccc(CNC(=O)C2c3ccccc3C(=O)N3CCc4ccccc4C23)o1 (stereo not given)	-	5.6µM	-	-	-	?
CCc1ccc(N=c2c([N+](=O)[O-])nn(-c3ccc4c(c3)OCCO4)n2O)cc1	-	10µM	-	-	-	-
Cc1ccc(C)c(NC(=O)c2cnn(-c3cccc(F)c3)c2C2CCN(C(=O)OC(C)(C)C)CC2)c1	.	-	.	-	-	-
COc1cc2cc(CNc3ccccc3)c(=O)n(CC(=O)Nc3ccccc3)c2cc1OC	.	-	.	-	-	-
COc1cccc(/C(O)=C2/C(=O)C(=O)N(CCN3CCOCC3)C2c2cccnc2)c1 (stereo not given)	-	22µM	-	-	-	-
COc1cc(=O)n2c(c1C(=O)N(C)Cc1cscn1)CCN(C(=O)c1cccc(C)c1C)CC2	.	.	.	-	.	.
COc1ccc(S(=O)(=O)n2nc(OC(=O)c3ccco3)cc2N)cc1	-	22µM	-	-	-	-
